Experimental data from PubChem BioAssay.

The compounds below were run against Voltage-gated potassium channel subunit beta-2 (Rattus norvegicus) (UniProt P62483) (assay: KvBeta positive modulators, primary screen, biochemical, NADPH fluorescence (AID 623;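 also: fluorescence intensity change per second fitted from 20 to 320 s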)). Settings: Recombinant KvBeta, NADPH fluorescence decrease slope, 10 min; at 10 µM; stronger effect = lower value;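 active = NADPH fluorescence slope more negative than the mean of all samples by about 3 SD, 99.7% confidence; inactive = the rest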.
Sequence of Voltage-gated potassium channel subunit beta-2 (Rattus norvegicus) (P62483 whole entry, looked up): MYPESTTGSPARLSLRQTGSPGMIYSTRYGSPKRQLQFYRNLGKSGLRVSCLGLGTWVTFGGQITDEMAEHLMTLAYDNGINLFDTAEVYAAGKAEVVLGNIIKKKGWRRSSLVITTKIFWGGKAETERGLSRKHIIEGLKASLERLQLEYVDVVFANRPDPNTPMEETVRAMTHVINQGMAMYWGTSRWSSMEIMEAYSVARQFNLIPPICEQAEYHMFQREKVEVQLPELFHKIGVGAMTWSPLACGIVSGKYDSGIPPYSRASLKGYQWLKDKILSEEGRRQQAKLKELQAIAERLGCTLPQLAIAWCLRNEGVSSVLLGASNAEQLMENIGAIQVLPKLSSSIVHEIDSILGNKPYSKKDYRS

NADPH fluorescence slope, inactive:
CCOc1ccc(NC(=O)CN2CCN(CC(=O)Nc3ccc(F)c(F)c3)CC2)cc1 4.4e-05
C=C(C)COc1ccc(-c2nc(N)ncc2Oc2ccccc2OCC)c(O)c1 4.1e-05
Clc1ccccc1-c1nnc2sc(-c3ccccn3)nn12 -6.3e-05
CCOc1cccc(C(=O)Nc2cccc(-c3nc4ncccc4o3)c2C)c1 -3e-05
CCOC(=O)N1CCN(S(=O)(=O)c2cc(Cl)c(OC)cc2Cl)CC1 4.3e-05
CCCCN(CC)S(=O)(=O)N1CCC(C(=O)NCc2ccc(F)cc2)CC1 -2.1e-05
Cc1ccc(Nc2nnns2)cc1C 1.4e-05
C=CCn1c(=O)/c(=C/c2ccc(O)cc2)s/c1=C(/C#N)c1nnc2n1CCCCC2 -4.5e-05
CC(=O)Nc1c(Cl)n(C(C)=O)c2ccccc12 -2.6e-05
COc1ccc(OC)c(S(=O)(=O)Nc2ccccc2C(=O)O)c1 1.5e-05
Cc1ccc(C)c(NC(=O)C2CCC(C)(C(=O)O)C2(C)C)c1 (stereo not given) 2.7e-06
Oc1ccc(N2CCN(C(c3cccnc3)c3nnnn3Cc3ccccc3)CC2)cc1 (stereo not given) -0.000313
CC(C(=O)N1CCOCC1)N1c2cccc3cccc(c23)S1(=O)=O (stereo not given) -2.9e-05
Cc1nc2ccccn2c1/C(O)=C1\C(=O)C(=O)N(CCN2CCOCC2)C1c1cccs1 (stereo not given) -1.7e-05
COC(=O)c1cc(OC)c(OC)cc1NC(=O)CC1CCCCC1 -2.3e-05
COc1ccccc1C(=O)Nc1c2c(nn1-c1cccc(C)c1C)CS(=O)(=O)C2 -4.5e-06
CC(C)=CC(=O)Nc1ccc(Br)cc1 -1.3e-05
COc1cccc2c(=O)c3c(cnn3C)n(C)c12 3.1e-05
O=C(c1noc2c1CCc1ccccc1-2)N1CCOCC1 2.9e-06
CCN1CCN(C(=O)c2ccc3c(=O)n(C4CCCC4)c(=S)[nH]c3c2)CC1 6.6e-05
CCC(Oc1ccc2ccccc2c1)C(=O)O (stereo not given) 6e-05
CC(=O)c1nnn(-c2nc(N3CCCC3)nc(N(c3ccccc3)c3ccccc3)n2)c1C -5.5e-05
COc1ccc(-n2cc(-c3ccccc3)c3c(N4CCN(CCO)CC4)ncnc32)cc1 -6.1e-07
O=C(N1CCCCCC1)N1CCN(S(=O)(=O)N2CCCCC2)CC1 -4.8e-05
OCC#CCSc1nnc(-c2ccccc2Br)o1 -0.000137
CC(C(=O)N1CCc2ccccc21)N1CCc2ccccc2C1 (stereo not given) 0.000133
C=CCN(CC=C)C(=O)CN1C(=O)c2ccccc2C1=O -1.3e-05
O=C(Cn1nnc2c(cnn2-c2ccc(F)cc2)c1=O)c1ccccc1F -4.4e-05
COc1cccc(-c2noc(CCC(=O)NC3CCCCC3)n2)c1 -4.1e-05
Cc1cc(C)c2cc(CN(CC3CCCO3)C(=O)NC3CCCCC3)c(=O)[nH]c2c1 (stereo not given) -5.6e-05
CCOc1cc(C)c(Cl)cc1S(=O)(=O)N(C)C -5.1e-05
COc1ccc(CCNS(=O)(=O)c2ccc3c(c2)CCN3C(=O)CCC(=O)O)cc1OC 7.1e-06
CCOc1ccc(OCc2cccc(C(=O)O)c2)cc1 -2.8e-05
O=c1c2ccccc2cnn1-c1nc2ccccc2s1 -1.6e-05
CCC(C)c1ccc(NC(=O)C2CC2)cc1 (stereo not given) -4.3e-05
O=C(CC1CCCCC1)NCc1ccccn1 -5.1e-05
CS(=O)(=O)N(CC(=O)N1CCN(c2cccc(Cl)c2)CC1)C1CCCCC1 -4.3e-05
Cc1ccc(N2CCN(C(=O)c3ccccc3Br)CC2)c(C)c1 5.2e-06
COC(=O)c1c(N)nc(C)n1-c1ccc(OC)cc1 3e-05
O=C(O)CC1CCCC(c2ccccc2)C1=O (stereo not given) -7.4e-06
